Consider eight compounds from PubChem BioAssay (NCATS).

Structures are written as SMILES. A number with no mark means an inactive call. Inconclusive results are not listed. The source made the active and inactive calls. Unless noted, calls come from the whole dose curve; as a rule, active = well fitted curve in the direction sought with a large enough effect; inconclusive = small, poorly fitted or top-dose-only effect, or another doubt; inactive = no such curve, though single readings can be large; an effect the other way counts as inactive or inconclusive.

Assay [1] concerns Es-2. The experiment in a line: Primary qHTS to identify gynecologic anti-cancer compounds using libraries of approved drugs and bioactive compounds (AID 1345084). Note: % is set by controls: 0 for no effect and ±100 for the full control effect; nearly all actives have a fitted effect of over 55% in size. To be noted: Gynecologic cancer cell panel viability, ATPlite luminescence, 48 h; series mostly up to 57.5 µM. In short, it runs like this: (§1)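 Five-point cytotoxicity, 48 h drug exposure at 37 C, 5% CO2, on cells seeded 16 h beforehand. ATP content read by ATPlite luminescence.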

The test system of assay [2] is HeLa. The assay is described as above. To be noted: Gynecologic cancer cell panel viability, ATPlite luminescence, 48 h; series mostly up to 57.5 µM. In short, it runs like this: as §1
Assay [3] has as its system Hek293T. The description is as above. To be noted: Gynecologic cancer cell panel viability, ATPlite luminescence, 48 h, control line for the selectivity index; series mostly up to 57.5 µM. The procedure, abridged: as §1
Assay [4] relates to JEG-3. The assay is described as above. The note with it: Gynecologic cancer cell panel viability, ATPlite luminescence, 48 h; series mostly up to 57.5 µM. The procedure, abridged: as §1
The subject of assay [5] is OV90. Described as above. The note with it: Gynecologic cancer cell panel viability, ATPlite luminescence, 48 h; series mostly up to 57.5 µM. The procedure, abridged:
as §1

Assay [6] concerns PA-1. Described as above. To be noted: Gynecologic cancer cell panel viability, ATPlite luminescence, 48 h; series mostly up to 57.5 µM. In short, it runs like this: as §1
Assay [7] relates to SKOV3. The assay is described as above. The note with it: Gynecologic cancer cell panel viability, ATPlite luminescence, 48 h; series mostly up to 57.5 µM. The procedure, abridged:
as §1

Assay [8] has as its system Tov-21-G. The description is as above. The note with it: Gynecologic cancer cell panel viability, ATPlite luminescence, 48 h; series mostly up to 57.5 µM. In short, it runs like this:
as §1

Assay [9] relates to Tov112D. Described as above. To be noted: Gynecologic cancer cell panel viability, ATPlite luminescence, 48 h; series mostly up to 57.5 µM. The procedure, abridged:
as §1

Assay [10] is described as follows: Drug repurposing screens with cells derived from glioblastoma tumor samples (AID 1345199). For activity, negative = cell killing: % is set by controls: 0 for no effect and ±100 for the full control effect. Note: nearly all actives have a fitted effect of over 40% in size. Note: potency is the fitted concentration of half-maximal effect. The note with it: GBM patient neurospheres viability, ATP luminescence, 48 h. The procedure, abridged:
(§2)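 Four patient lines of CD133+ GBM neurospheres were screened at several concentrations; hits were retested in those lines plus three slower-growing GBM lines, using 48-hour treatment and ATP-based viability.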

The test system of assay [11] is astro. Described as above. The note with it: viability, ATP luminescence, 48 h; series mostly up to 45.9 µM. In short, it runs like this:
as §2

Assay [12] is described as follows: qHTS assay to identify inhibitors of the type 1 interferon - major histocompatibility complex class I in skeletal muscle: Counter screen cell viability and HiBit confirmation (AID 1347412). Note: % is set by controls: 0 for no effect and ±100 for the full control effect; nearly all actives have a fitted effect of over 60% in size. To be noted: iHSKM muscle cells + IFN-b, HiBiT or CellTiter-Glo, 24 h; Potency: HiBiT unless noted; Viability, at 45.9 µM (top of the series). In short, it runs like this:
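Duplicate plates, pinned identically: one read for HiBiT-tagged endogenous HLA-B luminescence, the other for ATP-content viability via CellTiter Glo. Cells were genome-engineered human myoblasts given 4 ng/ml IFN-b; compounds 12-pt, 1:3 from 46 uM final; 24 hr exposure.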

The nature of assay [13]: qHTS assay for small molecule activators of the human pregnane X receptor (PXR) signaling pathway (AID 720659; call rule not given here; note: 0% is about no effect).
Assay [14] concerns the target Nuclear receptor subfamily 1 group I member 2 (Rattus norvegicus) (UniProt Q9R1A7). In words: qHTS assay for small molecule activators of the rat pregnane X receptor (rPXR) signaling pathway (AID 651751; call rule not given here; note: 0% is about no effect). The note with it: rPXR reporter cells, luciferase (One-Glo), 24 h.
Where [15] appears, read: at 45.9 µM (top of the series), tumour line B.
[16] abbreviates: at 45.9 µM (top of the series), tumour line D.
Where [17] appears, read: at 46 µM (top of the series), tumour line A.
[18] abbreviates: at 46.1 µM (top of the series), tumour line C.

Sequence of Nuclear receptor subfamily 1 group I member 2 (Rattus norvegicus) (Q9R1A7 whole entry, looked up): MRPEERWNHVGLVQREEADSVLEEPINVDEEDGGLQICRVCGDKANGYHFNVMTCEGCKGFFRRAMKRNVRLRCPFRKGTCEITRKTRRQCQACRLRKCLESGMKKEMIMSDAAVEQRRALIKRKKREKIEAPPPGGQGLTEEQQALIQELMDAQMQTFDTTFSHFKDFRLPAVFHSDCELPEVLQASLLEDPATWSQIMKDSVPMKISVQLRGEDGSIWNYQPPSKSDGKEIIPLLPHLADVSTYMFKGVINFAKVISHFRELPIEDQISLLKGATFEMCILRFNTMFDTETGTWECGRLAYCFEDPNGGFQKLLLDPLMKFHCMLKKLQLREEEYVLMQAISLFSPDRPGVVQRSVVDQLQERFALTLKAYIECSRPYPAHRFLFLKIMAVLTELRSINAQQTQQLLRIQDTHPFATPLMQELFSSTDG

For the compound `O=C(COc1ccc(Cl)cc1)N1CCN(Cc2ccc3c(c2)OCO3)CC1`, the Potency entry in [1], in assay [2], in assay [3], in [4], in assay [5] and in assay [6] was “inactive” in each case. For the same compound, the Potency entry in assay [7], in assay [8], in assay [9] and in assay [11] was “inactive” each time. The activity, negative = cell killing in [10] (setting [15]) is -2.59%; in assay [10] (setting [16]), -28.6%. Further, the Potency in assay [10] (tumour line A) is 20 µM (active).

In the case of `Nc1ccc(/C=C/c2ccc(N)cc2S(=O)(=O)O)c(S(=O)(=O)O)c1`, the activity change, negative = cytotoxicity is 1.34% [at 0.462 µM] in assay [1]; 9.69% [at 0.462 µM] in [2]; 4.03% [at 0.462 µM] in [3]; -1.28% [at 0.462 µM] in assay [4]; 2.33% [at 0.462 µM] in assay [5]; 4.94% [at 0.462 µM] in [6]. The activity change, negative = cytotoxicity in [7] is -10.7% [at 0.462 µM]; in [8], 0.128% [at 0.462 µM]; in assay [9], 3.4% [at 0.462 µM]. Further, the activity, negative = cell killing was -7.96% in [10] (setting [15]), -14.3% in [10] (setting [16]), -15.5% in assay [10] (setting [17]) and -2.52% in assay [10] (setting [18]). Besides, the Potency result in assay [11] was “inactive”.

`NC(CS)C(=O)O` (stereo not drawn): the Potency entry in [1], in assay [2], in assay [3], in assay [4], in assay [5] and in [6] was “inactive” throughout. For the same compound, the Potency entry in assay [7], in assay [8], in [9] and in assay [11] was “inactive” each time. Further, the activity, negative = cell killing in [10] (setting [15]) is -9.5%; in assay [10] (setting [16]), -0.348%; in assay [10] (setting [17]), -20.7%; in [10] (setting [18]) it was -17%.

Take `C[C@H]1C[C@H]2[C@@H]3CCC4=CC(=O)C=C[C@]4(C)[C@@]3(Cl)[C@@H](O)C[C@]2(C)[C@@]1(O)C(=O)CO`: the Potency result in assay [1], in [2], in [3], in [4], in assay [5] and in [6] was “inactive” each time. In addition, the Potency result in [7], in assay [8], in assay [9], in assay [11] and in assay [12] was “inactive” throughout. Also, the activity, negative = cell killing is -17% in assay [10] (setting [15]), -11.6% in [10] (setting [16]), -29.5% in assay [10] (setting [17]) and -24.3% in assay [10] (setting [18]). The compound was called inactive in assay [13].

As to `O=C(O)CCCCC(=O)O`, the Potency result in [1], in assay [2], in assay [3], in assay [4], in assay [5] and in assay [6] was “inactive” in each case. The Potency result in assay [7], in assay [8], in assay [9] and in assay [11] was “inactive” in each case. For the same compound, the activity, negative = cell killing in assay [10] (setting [15]) is 11.6%; in assay [10] (setting [16]), -7.89%; in [10] (setting [17]) it was -0.455%; in assay [10] (setting [18]), 0.572%. The max response in assay [14] was -0.0429%. Also, the compound was called inactive in [13].

On to `Cc1cc(=O)n(-c2ccccc2)n1C`, for which the Potency result in assay [1], in [2], in [3], in [4], in assay [5] and in [6] was “inactive” each time. Also, the Potency entry in assay [7], in assay [8] and in [9] was “inactive” throughout. In addition, the activity, negative = cell killing in [10] (setting [15]) was -5.78%; in [10] (setting [16]), 0.358%; in assay [10] (setting [17]), -19.4%; in [10] (setting [18]), -23.6%. Also, the max response in assay [14] is 0.521%. For the same compound, the compound was called inactive in [13].

In the case of `Nc1ccc(C(=O)O)cc1`, the Potency result in assay [1], in assay [2], in assay [3], in [4], in assay [5] and in [6] was “inactive” throughout. Also, the Potency entry in [7], in assay [8], in [9] and in [11] was “inactive” each time. Further, the activity, negative = cell killing in assay [10] (setting [15]) was -6.59%; in assay [10] (setting [16]), -1.8%; in [10] (setting [17]), -31.3%; in [10] (setting [18]) it was -10.3%. Moreover, in [14], the max response was -6.06%. Further, in assay [13], the result was inactive.

Take `CC(Cc1ccccc1)(NC(=O)CN)c1ccccc1` (stereo not drawn): the Potency entry in [1], in assay [2], in assay [3], in assay [4], in [5] and in assay [6] was “inactive” in each case. Also, the Potency entry in assay [7], in assay [8], in [9] and in assay [11] was “inactive” each time. The figures for the activity, negative = cell killing in assay [10] (setting [15]), in assay [10] (setting [16]) and in [10] (setting [18]) were -9.21%, 3.89% and -26.6%, respectively. Also, in assay [10] (tumour line A), the Potency was 20 µM (active).
